# Measured values published in PubChem BioAssay AID652141 (The Scripps Research Institute Molecular Screening Center, 2013).
# The whole screen tested about 5,600 compounds, of which about 4,500 (80%) were called active. So high a share suggests a set chosen from earlier hits. Only a sample is shown. Values without a mark were called inactive. No stated cut-off is given here; in the data, active means inhibition above about 10%; inactive means the rest.
# Test: GDH-TPI coupling enzyme inhibitors, artefact control for M. tuberculosis FBA inhibitor project, biochemical, fluorescence, high throughput (AID 652141)
# Conditions: GDH-TPI coupled enzyme counterscreen, at 1 µM, hits give high values
row,Compound,inhibition
1,Cc1ccsc1C(=O)N[C@@H](C)c1nnc2ccccn12,110% (active)
2,Cn1nc(-c2ccc(Cl)cc2)c2cc(C(=O)NCc3ccco3)sc21,33.3% (active)
3,COc1ccc2oc(=O)c(C(=O)NCc3ccccn3)cc2c1,-4.05%
4,CCC(=O)Nc1c(S(=O)(=O)c2ccccc2)c2nc3ccccc3nc2n1Cc1ccccc1,150% (active)
5,Cc1ccc(Cn2c(C)nc3c(c2=O)c2nc4ccccc4nc2n3Cc2ccco2)cc1,48.7% (active)
6,CCOC(=O)c1[nH]c2ccc(OC)cc2c1NC(=O)N1CCOCC1,100% (active)
7,CN(C(=O)c1cc2c(=O)n3ccccc3nc2s1)C1CCCCC1,46.3% (active)
8,COc1nc(N=C(N)N)nc2c(C)cccc12,83.6% (active)
9,COc1ccc2oc(=O)c(C(=O)N3CCCC3)cc2c1,99.7% (active)
10,CCCN(C(=O)CSc1nnc(N)s1)c1c(N)n(Cc2ccccc2)c(=O)[nH]c1=O,48% (active)
11,CC1(C(=O)NCc2ccc(F)c(F)c2)Cc2c(-c3ccc4c(c3)OCO4)ccnc2O1 (centres undefined),108% (active)
12,COc1ccc(-c2ccc(C(=O)NC(C)C)c3occc23)c(C)c1,86.3% (active)
13,O=C1C(=O)N(c2ccccc2)C(c2ccccc2)C1c1ccccc1 (centres undefined),0.69%
14,COc1ccc(-n2cc(CN(C)Cc3n[nH]c(=O)[nH]3)c(-c3cccc(F)c3)n2)cc1,37.4% (active)
15,COc1ccc(C2CC(c3cccs3)=NN2c2ccc(F)cc2)cc1OC (centres undefined),71.1% (active)
16,Cc1ccc(C2Nc3ccccc3C(=O)N2CCN2CCNC2=O)cc1 (centres undefined),-5.86%
17,O=C(NCCN1CCOCC1)c1ccc2c(c1)N(Cc1ccc(Cl)cc1)CCS2,48.2% (active)
18,Oc1ccccc1C1=NN(c2ccccc2)C(c2ccccc2)C1 (centres undefined),84% (active)
19,CCCC1OC23CCCCC2C(C#N)(C#N)C1(C#N)C(=N)O3 (centres undefined),-5.15%
20,O=c1oc2ccccc2cc1-c1cn(-c2ccccc2)c(=S)[nH]1,13.5% (active)
21,CC(C)OCCCNc1ncnc2c1[nH]c1ccc(F)cc12,97.1% (active)
22,Nc1nc2n(n1)C(c1ccco1)CC(c1ccc(Cl)c(Cl)c1)N2 (centres undefined),199% (active)
23,O=C(Nc1ccc(-c2nnc(-c3ccccc3)o2)cc1)C1CCCO1 (centres undefined),-0.52%

row,Compound,inhibition
1,COc1cc(OC)cc(C(=O)Nc2ccc(-c3nc4ccccc4o3)c(O)c2)c1,135% (active)
2,Cc1ccn2c(c1)nc(=O)c1cc(S(=O)(=O)N3CCC(C)CC3)ccc12,-0.78%
3,Cc1c(CCC(=O)O)c(=O)oc2cc(OCc3ccc(Br)cc3)ccc12,1.56%
4,Cc1ccc(NC(=O)CN(C)C(=O)COC(=O)c2nccnc2N)cc1,-3.67%
5,Cc1cc(NC(C)C)n2c(nc3ccccc32)c1C#N,181% (active)
6,O=C1NC(c2cccc(Cl)c2)Nc2ccccc21 (centres undefined),84.8% (active)
7,CCCc1cc(=O)n2[nH]c(C)c(-c3ccc(Cl)cc3)c2n1,108% (active)
8,CCN(C(=O)COC(=O)c1ccc(COc2ccc3c(C)cc(=O)oc3c2)cc1)C1CCS(=O)(=O)C1 (centres undefined),-0.6%
9,Cc1cc(C)cc(NC(=O)CSc2ccccc2)c1,58.2% (active)
10,COc1ccc2sc(-c3ccc(N(C)C)cc3)c(-c3ccc4cc[nH]c4c3)c2c1,55.2% (active)
11,CC[C@@H]1Cc2cc(O)ccc2C2=C1c1ccc(O)cc1C[C@H]2CC,79.8% (active)
12,Cc1nn(C)c(Oc2ccccc2)c1CCNS(=O)(=O)c1ccc(F)cc1,124% (active)
13,COc1ccc(C2C3=C(CCCC3=O)N(CC(=O)O)C3=C2C(=O)CCC3)cc1,107% (active)
14,CCOC(=O)N1CCN(C(=O)c2cc3c(ccc4ccccc43)oc2=O)CC1,-8.26%
15,CCN(CC)CCCNC(=O)c1cc2c(=O)[nH]c3ccc(C)cc3c2s1,98.2% (active)
16,C#Cc1cc(N2CCN(C(=O)c3ccoc3)CC2)n2nc(-c3cccc(Cl)c3)cc2n1,73.9% (active)
17,COc1ccc2c(c1)cc1n2CCN=C1NN,89.8% (active)
18,COC(=O)CSc1nc(C)c2ccc(OC)cc2n1,-4.3%
19,COCCCn1c(CCC(=O)O)ccc1-c1ccc(F)cc1,43.6% (active)
20,CCOC(=O)N1CCC(NC(=O)c2cnn3ccccc23)CC1,33.9% (active)
21,CCCCC(NS(=O)(=O)c1ccc(C)cc1)C(=O)Oc1ccc2c3c(c(=O)oc2c1)CCC3 (centres undefined),68.4% (active)
22,C[C@H](O)[C@@H]1C(=O)N2CCc3c([nH]c4ccccc34)[C@@H]2C[C@@H]1N(C)C(=O)Nc1ccc(F)cc1,182% (active)
23,O=C(CCC(=O)N/N=C/c1ccc(Br)o1)N/N=C/c1ccc(Br)o1,88.2% (active)

row,Compound,inhibition
1,COc1cc(/C=C/c2ccc(/C=C/c3cc(OC)c(OC)c(OC)c3)cc2)cc(OC)c1OC,11.4% (active)
2,COc1ccc(-c2cn3ccc(C)cc3n2)cc1,-5%
3,CCC1C(=O)c2ccccc2N(C)C1=O (centres undefined),-6.39%
4,O=C(Nc1ccc2nccnc2c1)c1ccco1,"515% [above what the read-out allows, likely interference] (active)"
5,CN(C)c1ccc(/C=N/NC(=O)C(O)c2ccc(Br)cc2)cc1 (centres undefined),64% (active)
6,C[C@H]1CN([C@@H](C)CO)C(=O)c2cc(Br)cnc2O[C@H]1CN(C)S(=O)(=O)c1cccs1,2.73%
7,Cc1noc(C)c1COc1ccc2ccc(=O)oc2c1,42.7% (active)
8,Cc1ccc2nc(/C(C#N)=C\c3ccc(OC(=O)c4cccs4)cc3)[nH]c2c1,39% (active)
9,CCCn1c(=O)c(-c2ccccc2)c(O)c2ccccc21,75.9% (active)
10,O=C(O)c1cccnc1Sc1ncnc2sc3c(c12)CCC3,47.7% (active)
11,CCCS(=O)(=O)Nc1c(C(=O)O)[nH]c2ccccc12,48.1% (active)
12,CN(CCNC(=O)c1cc2c(-c3ccccc3F)nn(C)c2s1)C1CCCCC1,183% (active)
13,COc1ccc2c(c1OC)C(=O)N(c1ncn[nH]1)C2,53% (active)
14,CN(CCOc1ccccc1)C(=O)c1cc(-c2ccco2)nc2ccccc12,-2.35%
15,Oc1ccc(Br)cc1C=Nc1ccc2[nH]ncc2c1,51.6% (active)
16,COc1ccc(CNC(=O)c2c[nH]c3c(OC)cc(OC)cc3c2=O)cc1,-3.81%
17,CCCNC(=O)c1c(N)n(-c2ccc(S(N)(=O)=O)cc2)c2nc3ccccc3nc12,3.87%
18,CC(C)n1ncc2c(C(=O)NCc3ccccc3CN(C)C)cc(C3CC3)nc21,108% (active)
19,CCCn1nc2cc(C(=O)NCc3ccccc3)ccc2c1OCC,-3.32%
20,c1ccc2c(NC3C4CC5CC(C4)CC3C5)nc(N3CCOCC3)nc2c1 (centres undefined),95.8% (active)
21,Cc1ccc(S(=O)(=O)N2CCN(C(=O)CSc3cc(C)ccc3C)CC2)c(C)c1,108% (active)
22,O=C(Nc1ncc2c(n1)-c1ccccc1OC2)c1ccc(Cl)cc1,82.3% (active)
23,Brc1cnc2ccccc2c1N1CCCCC1,60.2% (active)
